Screening data (PubChem BioAssay)
An excerpt weighted towards active compounds, which were near 15% of everything screened.
SARS PLP yeast: blocks SARS-CoV papain-like protease in a yeast assay | S. cerevisiae expressing SARS-CoV PLpro, growth rescue | Potency, µM (doses to about 32.9 µM), for the others: at the top dose activity, positive = growth rescue, hits mostly activators | 330,000 compounds, 0.19% hits | AID 485353; calls by dose curve; note: potency is the fitted concentration of half-maximal effect; 0% is about no effect; nearly all actives have a fitted effect of over 55% in size
HCMV inh: human cytomegalovirus inhibition. 410,000 compounds, 4.5% hits. activity change, negative = inhibition, % at 57.5 µM. HFF cells, HCMV-luciferase reporter, 72 h; hits give low values. AID 1259415; in the data active = activity change below about -60%; inconclusive = no clear call, values can overlap the other calls; inactive = above about -39%; note: % is set by controls: 0 for no effect and ±100 for the full control effect
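Screen run at 2 compound doses on HFFs infected with reporter HCMV, MOI 1 PFU/cell. Luciferase activity from cell lysates at 72 h post infection gave inhibition relative to buffer-only and Salinomycin wells.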
Pf growth 48h: inhibits P. falciparum growth in the first generation, 48 h | P. falciparum luciferase growth in erythrocytes, 48 h | Potency, µM (doses to about 28.7 µM), for the others: top-dose activity change, negative = inhibition, hits mostly inhibitors | 310,000 compounds, 5.9% hits | AID 504832; note: potency is the fitted concentration of half-maximal effect; % is set by controls: 0 for no effect and ±100 for the full control effect
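Luminescence readout; reporter = integrated firefly luciferase in P. falciparum. RBC culture at 2% hematocrit, 0.1% parasitemia final, 37 C/5% CO2; decreased signal taken as growth inhibition.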
HCV inhibitor: HCV inhibition. Huh7.5.1 HCVcc-Cre infection, luciferase reporter, 44 h. Potency, µM (top dose mostly 41.8 µM), inactives show at the highest dose activity change, negative = inhibition, most hits filed as inhibitors. 340,000 compounds, 3.4% hits; note: potency is the fitted concentration of half-maximal effect; % is set by controls: 0 for no effect and ±100 for the full control effect
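Whole-lifecycle infectious HCVcc-Cre system; cells 1,000/well, compound then virus (~0.5 moi) added 4 h after plating, 44 h culture. Luciferase read 15 sec following 15 min substrate incubation, room temp.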
Sm TGR inh: inhibitors of Schistosoma mansoni thioredoxin glutathione reductase; Q962Y6; purified TGR, DTNB reduction, TNB absorbance 405 nm; Potency, µM (series often up to 114 µM), for the others: at the highest dose activity change, negative = inhibition, actives largely listed as inhibitors; 360,000 compounds, 3% hits; note: potency is the fitted concentration of half-maximal effect; % is set by controls: 0 for no effect and ±100 for the full control effect; nearly all actives have a fitted effect of over 60% in size
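Kinetic colorimetric format: TGR-catalysed, NADPH-driven DTNB reduction monitored via TNB absorbance. Enzyme dispensed at 20 nM; compound exposure 15 min at room temperature before reaction start.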
Pf growth 96h: inhibits malaria parasite growth, 96 h | P. falciparum luciferase reporter growth, 96 h | 320,000 compounds, 6.9% hits | Potency, µM (series often up to 28.7 µM), for the others: at the highest dose activity change, negative = inhibition, hits mostly inhibitors; note: potency is the fitted concentration of half-maximal effect; % is set by controls: 0 for no effect and ±100 for the full control effect
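Luminescence readout: decreased luciferase signal marks inhibited growth of reporter-expressing P. falciparum in infected red cells (2% hematocrit, 0.05% parasitemia final), exposed to compound two generations (96 h, 37 C, 5% CO2).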
Active calls of the source: *; [ ] = dose if it differs, or a comment. Unless noted, calls come from the whole dose curve; as a rule, active = well fitted curve in the direction sought with a large enough effect; inconclusive = small, poorly fitted or top-dose-only effect, or another doubt; inactive = no such curve, though single readings can be large; an effect the other way counts as inactive or inconclusive.

COc1ccc(C(=O)CC2OC(=O)c3ccccc32)cc1OC (stereo not given) was read as SARS PLP yeast 5%, HCMV inh 20, Pf growth 48h inconclusive, HCV inhibitor 16%, Sm TGR inh -10% and Pf growth 96h inconclusive.
Screening CC(C)C(NC(=O)C(c1ccccc1)c1ccccc1)c1nc2ccccc2[nH]1 (stereo not given) returned SARS PLP yeast -1%, HCMV inh 21, Pf growth 48h 9.3µM*, HCV inhibitor 12% and Sm TGR inh 6%.
CC1=C(C(=O)Nc2cccnc2)C(c2ccccc2)n2nc(SCc3ccccc3)nc2N1 (stereo not given) was read as HCMV inh 8 and Sm TGR inh -1%.
O=C(NCc1ccccc1F)C(=O)NCC(c1ccco1)S(=O)(=O)c1cccs1 (stereo not given) was read as HCMV inh 7 and Sm TGR inh 13µM*.
Screening COC(=O)C1=C(c2ccc(OCc3ccccc3)cc2)C[C@@H]2CC[C@H]1N2C(=O)NCc1ccc(C(C)(C)C)cc1 returned HCMV inh -7.
Screening O=C(NC1CCCCC1)C(c1ccncc1)N(Cc1ccccc1)C(=O)c1ccc(-c2ccccc2)[nH]1 (stereo not given) returned SARS PLP yeast -5%, HCMV inh -32, Pf growth 48h inconclusive, HCV inhibitor 13µM*, Sm TGR inh -3% and Pf growth 96h -3%.
For CN(C)CCn1c(=O)n(Cc2ccco2)c(=O)c2c3c(sc21)CCCCC3 the results were SARS PLP yeast 2%, HCMV inh -25, Pf growth 48h inconclusive, HCV inhibitor inconclusive, Sm TGR inh 7% and Pf growth 96h 7.4µM*.
`NC1=NC[C@H](Cc2ccc(O)cc2)N1CCc1cc(C(F)(F)F)cc(C(F)(F)F)c1` gave SARS PLP yeast 1%, HCMV inh -26, Pf growth 48h 5.2µM*, HCV inhibitor 18%, Sm TGR inh -1% and Pf growth 96h 2.1µM*.
COc1cc(NC(=O)N[C@H](C(=O)O)C(C)C)cc(OC)c1 was read as SARS PLP yeast -4%, HCMV inh 13, Pf growth 48h 8%, HCV inhibitor 23%, Sm TGR inh 4% and Pf growth 96h inconclusive.
`CN1OC[C@@H]2CN(Cc3cc(Cl)cc(Cl)c3)[C@H](c3cccc(-c4ccc(C#N)cc4)c3)C[C@@H]21` gave HCMV inh -5.
Cc1cc(SCC(=O)N(C)C2CCS(=O)(=O)C2)nc2c(C)cccc12 (stereo not given) was read as SARS PLP yeast -1%, HCMV inh 12, Pf growth 48h -4%, HCV inhibitor -6%, Sm TGR inh -11% and Pf growth 96h 18%.
`Cc1ccc(C(=O)N2C(CC(=O)Nc3ccc(Cl)cc3)C(=O)NC3CCCCC32)cc1` (stereo not given) gave SARS PLP yeast 0%, HCMV inh 0, Pf growth 48h inconclusive, HCV inhibitor inconclusive, Sm TGR inh 25% and Pf growth 96h 2%.
COc1ccc(Cl)cc1NC(=O)NNC(=O)c1ccccn1 was read as SARS PLP yeast -2%, HCMV inh -20, Pf growth 48h -23%, HCV inhibitor 3%, Sm TGR inh 1% and Pf growth 96h 10µM*.
Screening CCC(Sc1nc2ccccc2s1)C(=O)Nc1cc(C)on1 (stereo not given) returned SARS PLP yeast -16%, HCMV inh 9, Pf growth 48h inconclusive, HCV inhibitor -22%, Sm TGR inh 7% and Pf growth 96h inconclusive.
Oc1ccc(C[C@H]2CNCCN2CCCCC2CCCCC2)cc1 was read as SARS PLP yeast 1%, HCMV inh inconclusive, Pf growth 48h 8.3µM*, HCV inhibitor inconclusive, Sm TGR inh 0% and Pf growth 96h inconclusive.
Screening CCN(CC)C(=O)C1=C(C)N(Cc2ccc(C(C)(C)C)cc2)C(=O)C(CC(=O)NCCCCc2ccccc2)C1 (stereo not given) returned HCMV inh -21.
`C=CCC(NCc1ccco1)c1ccc(OC)cc1OC` (stereo not given) gave SARS PLP yeast 5%, Pf growth 48h -12%, HCV inhibitor -3%, Sm TGR inh -10% and Pf growth 96h 10µM*.
O=C(Cn1c2ccccc2c(=O)c2ccccc21)Nc1cccc(F)c1 was read as SARS PLP yeast -23%, HCMV inh 8, Pf growth 48h 15µM*, HCV inhibitor -13%, Sm TGR inh 8% and Pf growth 96h inconclusive.
For CC(/C=C/c1ccco1)=N\NC(=O)c1cc(Cl)ccc1O the results were SARS PLP yeast inconclusive, HCMV inh 4, Pf growth 48h -18%, HCV inhibitor 11%, Sm TGR inh 8.9µM* and Pf growth 96h 3%.
CCn1c(NCc2ccccn2)nc2c1c(=O)n(C)c(=O)n2C was read as SARS PLP yeast -9%, HCMV inh -33, Pf growth 48h 8%, HCV inhibitor 21%, Sm TGR inh -3% and Pf growth 96h -7%.
Screening Nc1c(C(=O)NC2CCCC2)c2nc3ccccc3nc2n1CC1CCCO1 (stereo not given) returned SARS PLP yeast -35%, HCMV inh -38, Pf growth 48h 10µM*, HCV inhibitor -23%, Sm TGR inh -12% and Pf growth 96h -19%.
COc1ccccc1NC(=O)C1=C(C)Nc2c(C(=O)Nc3cccc(C)c3)cnn2C1c1ccccc1Cl (stereo not given) was read as HCMV inh -38 and Sm TGR inh 11%.
`C=C1[C@@H](O)[C@@H]2O[C@]3(CC[C@H](/C=C/[C@@H](C)[C@@H]4CC(C)=CC5(O[C@H](C[C@@](C)(O)C(=O)OC)CC[C@H]5O)O4)O3)CC[C@H]2O[C@@H]1[C@@H](O)C[C@H](C)[C@H]1OC2(CCCCO2)CC[C@H]1C` (stereo not given in full) gave SARS PLP yeast -5% and HCV inhibitor 0.56µM*.
`Cc1[nH]nc2ncc(C(=O)c3ccccc3O)cc12` gave SARS PLP yeast -2%, HCMV inh -82*, Pf growth 48h inconclusive, HCV inhibitor -10%, Sm TGR inh -2% and Pf growth 96h inconclusive.
Cc1ccc([C@H]2Nc3ccc(S(=O)(=O)Nc4cccc(Cl)c4C)cc3[C@H]3C=CC[C@H]32)cc1 was read as HCMV inh inconclusive and Sm TGR inh -2%.
`CN1CCN(c2nc3c(c(=O)[nH]c(=O)n3C)n2CCCSc2nnnn2-c2ccccc2)CC1` gave SARS PLP yeast 0%, HCMV inh -23, Pf growth 48h inconclusive, HCV inhibitor 11%, Sm TGR inh 1% and Pf growth 96h 9.3µM*.
